The assay relates to Trypanosoma brucei. As to the kind of experiment: Trypanosoma brucei 72 hour study. The format is functional, organism-based. Also noted: scale not given: in the data most compounds retested in dose-response had high values.

58 molecules from ChEMBL document CHEMBL3988442, “University of Dundee, Small-Polar-MMV Screening Library” (2021) can be followed below.

Each structure is given as a SMILES string. In all, about 66,000 compounds went through this assay and about 960 (1.5%) showed an effect of 50% or more. The full list was thinned out, with strong results kept by preference.

`COc1cc2c(cc1CN1CCn3c(CO)nnc3C1)CCC2.O=C(O)CC(O)(CC(=O)O)C(=O)O`: under “30.3 µM, […]”, the “Percent Effect” value is listed as -66.2%.

For the molecule `O=C(COC[C@H]1CC[C@H]2[C@H](CCN2c2ccccn2)O1)N1CCCC1.O=C(O)C(F)(F)F`, the “Percent Effect” value (30 µM, 30.03 µM) is reported as -34.45%.

Consider `O=C(COC[C@H]1CC[C@H]2[C@H](CCN2c2ncccn2)O1)N1CCCC1.O=C(O)C(F)(F)F`, for which, where the note is “30 µM, 30.03 µM”, the “Percent Effect” value came out at 52.31%.

For `O=C(COCC1CC[C@H]2[C@H](CCN2c2ncccn2)O1)N1CCCC1.O=C(O)C(F)(F)F` (some centres undefined), the “Percent Effect” value (30 µM, 30.03 µM) is recorded as -11.45%.

With `O=C(CC1CC1)N1CCC2(CC1)CN(c1cccnc1)C(=O)CO2.O=C(O)C(F)(F)F`, the “Percent Effect” value (30.3 µM, […]) was -59.01%.

Consider `CCOc1ncccc1C(=O)N1CCC(Nc2ccc(C)nn2)CC1`, for which the “Percent Effect” value (30.3 µM, […]) is 1.842% and the “Percent Effect” value (10 mM, 10 mM as filed; unlikely as a test dose) is on record as -20.5%.

For the molecule `CN(C)S(=O)(=O)N1C[C@H]2C[C@H](C(=O)Nc3cccnc3)[C@@H](C1)O2`, where the note is “30.3 µM, […]”, the “Percent Effect” value is -739.2%.

On to `COc1ccc(-c2cc(C3CC3)c(C#N)c(N)n2)cc1F`, for which the “Percent Effect” value (30.3 µM, […]) is listed as 93.34%.

`N#Cc1c(C2CC2)cc(-c2ccc(O)cc2)nc1N`: under “30 µM, 30.03 µM”, the “Percent Effect” value was determined as 17.72%.

For the molecule `N#Cc1c(C2CC2)cc(-c2ccc(F)c(F)c2)nc1N`, the “Percent Effect” value (30.3 µM, […]) is reported as -90.74%.

Turning to `CN(C)CCO[C@@H]1CC[C@H]2[C@H]1OCCN2C(=O)c1ccc(F)cc1.O=C(O)C(F)(F)F`, the “Percent Effect” value (30.3 µM, […]) is reported as -19.82%.

In the case of `CN(C)c1cc(CNC(=O)Nc2ccc(N3CCCC3)nc2)ccn1`, the “Percent Effect” value (30.3 µM, […]) is given as 18.28%.

For `O=C(CC1CCC2(CC1)CCN(Cc1cccnc1)CC2)N1CC=CC1.O=C(O)C(F)(F)F.O=C(O)C(F)(F)F`, the “Percent Effect” value (30.3 µM, […]) is -37.26%.

For `O=C(C1CCOCC1)N1CCC2(CCN(Cc3nccs3)CC2)CC1.O=C(O)C(F)(F)F`, the “Percent Effect” value (30 µM, 30.03 µM) stood at 11.85%.

Consider `O=C(C1CCOC1)N1CCC2(CCN(Cc3nccs3)CC2)CC1` (centres undefined), for which the “Percent Effect” value (30 µM, 30.03 µM) stood at 55.49%.

As to `O=C(C1CCOC1)N1CCC2(CCN(Cc3nccs3)C2)CC1` (centres undefined), the “Percent Effect” value (30 µM, 30.03 µM) amounted to 6.218%.

For the molecule `CCn1cc(C(=O)N2C[C@H]3C[C@H](Oc4ccccc4)C[C@H]3C2)cn1`, for the setting “30.3 µM, […]”, the “Percent Effect” value is recorded as 7.287%.

As for `CS(=O)(=O)NCc1nnc2n1CCN(Cc1ccccn1)C2`, for the setting “30.3 µM, […]”, the “Percent Effect” value worked out at 73.82%.

On to `CS(=O)(=O)NCc1nnc2n1CCN(Cc1ccncc1)C2`, for which the “Percent Effect” value (30.3 µM, […]) was -346.7%.

For the molecule `CS(=O)(=O)NCc1nnc2n1CCN(Cc1cccnc1)C2`, under “30.3 µM, […]”, the “Percent Effect” value is reported as -308.6%.

In the case of `CC(C)=CCN1C(=O)[C@H]2CC[C@@H]1CN(c1ncccc1C(N)=O)C2`, the “Percent Effect” value (30 µM, 30.03 µM) is listed as 2.727%.

On to `CC1c2ncc(CNC(=O)C3CC3)n2CCN1Cc1nccs1.O=C(O)C(F)(F)F` (centres undefined), for which the “Percent Effect” value (30.3 µM, […]) is -11.04%.

`CC(C)(C)n1ncc2c(=O)[nH]c(NC3CC=CC3)nc21`: for the setting “30 µM, 30.03 µM”, the “Percent Effect” value is recorded as 100.8%.

Consider `CN1CC(Nc2nc3c(cnn3C(C)(C)C)c(=O)[nH]2)CCC1=O` (centres undefined), for which the “Percent Effect” value (30 µM, 30.03 µM) is on record as -21.89%.

Turning to `CC(C)(C)n1ncc2c(=O)[nH]c(N3CC(O)C3)nc21`, where the note is “30 µM, 30.03 µM”, the “Percent Effect” value was found to be 18.67%.

Regarding `Cc1ncc(CN2CCC(N(C)Cc3noc(C4CC4)n3)C2)s1` (centres undefined), the “Percent Effect” value (10 µM) was -20.3%.

On to `CC(Cn1cccn1)NC(=O)NCc1cccnc1` (centres undefined), for which the “Percent Effect” value (10 µM) is listed as -30.88%.

For the molecule `O=C(O)C(c1ccc2c(c1)OCCO2)N1CCC(N2CCSCC2)CC1` (centres undefined), the “Percent Effect” value (30 µM, 30.03 µM) was -29.57%.

Turning to `CN(Cc1nc(N)c2ccccc2n1)CC1CCCN1c1cccnn1` (centres undefined), the “Percent Effect” value (30 µM, 30.03 µM) was 4.932%.

`Cc1nc(CN(C)CC2CCCN2c2cccnn2)nc2ccccc12` (centres undefined): the “Percent Effect” value (30.3 µM, […]) is listed as 101.1%.

Take `Cc1nc2ccccc2nc1CN(C)CC1CCCN1c1cccnn1` (centres undefined): the “Percent Effect” value (30 µM, 30.03 µM) is -12.68%.

As to `Cc1nn(C)c(N(C)C)c1CNCCOc1ccc2c(c1)OCO2.Cl`, the “Percent Effect” value (10 µM) is on record as -62.44%.

As to `Cl.c1cc(CC2CCCNC2)nc(NCCc2cnccn2)c1` (centres undefined), for the setting “30.3 µM, […]”, the “Percent Effect” value is on record as -1.325%.

Regarding `COc1cccc(Nc2nc(C3CCNCC3)c3sc(C)c(C)n23)c1.Cl`, for the setting “30.3 µM, […]”, the “Percent Effect” value was found to be 63.57%.

As to `O=C(O)C(F)(F)F.c1cncc(N2CCOCC3(CCCN(c4nncs4)C3)C2)c1` (centres undefined), the “Percent Effect” value (30.3 µM, […]) is listed as 1.277%.

With `O=C(CN1CC(c2nc(C3CC3)no2)C1)N1CCOCC1.O=C(O)C(=O)O`, the “Percent Effect” value (30 µM, 30.03 µM) is on record as 47.84%.

Turning to `CC(C)(C)c1ccc(CN2C[C@H]3C[C@H](O)C[C@H]3C2)c(OCC(N)=O)c1`, the “Percent Effect” value (30.3 µM, […]) was -6.506%.

As for `CC(C)Oc1cccc(-c2nc3c([nH]2)CCCNC3=O)c1`, the “Percent Effect” value (30 µM, 30.03 µM) was -40%.

Regarding `Cc1ccc(CN(Cc2ccccn2)C2CC(C)(C)NC(C)(C)C2)s1.O=C(O)CC(O)(CC(=O)O)C(=O)O`, for the setting “30.3 µM, […]”, the “Percent Effect” value is reported as 71.04%.

As for `Cc1ncc(CN2CCCC(O)(c3ccc(F)cc3)CC2)n1C.O=C(O)CC(O)(CC(=O)O)C(=O)O` (centres undefined), the “Percent Effect” value (30.3 µM, […]) is listed as 5.795%.

As to `COc1cc(NC(=O)c2ccc(CN3CC[C@H](O)C3)cc2)cc(OC)c1`, the “Percent Effect” value (30.3 µM, […]) is given as 58.59%.

`FC(F)(F)c1ccccc1CCC1CCCN(Cc2cscn2)C1` (centres undefined): the “Percent Effect” value (30.3 µM, […]) stood at 51.05%.

For the molecule `CC(NC(=O)NCCCN1CCCCCC1=O)c1nncn1C` (centres undefined), the “Percent Effect” value (30.3 µM, […]) is -29.33%.

On to `CC(C)(C)c1cc(CN2C[C@H]3CC[C@@H]2CN(Cc2cscn2)C3)n[nH]1`, for which the “Percent Effect” value (30 µM, 30.03 µM) is listed as 14.03%.

As for `O=C1CN(C(=O)c2ccc(Cl)cc2)CC(O)CN1Cc1cccs1` (centres undefined), the “Percent Effect” value (30.3 µM, […]) was determined as 99.92%.

`COc1cccc(N2CCN(CC(O)c3cc(C)ccc3C)CC2)c1` (centres undefined): the “Percent Effect” value (30 µM, 30.03 µM) is on record as -36.53%.

Take `CN1C[C@@H]2CC[C@H](CC1=O)N2C(=O)c1ccc(-c2ccccc2)[nH]c1=O`: the “Percent Effect” value (30.3 µM, […]) came to 2.014%.

For the molecule `COc1ccc(-c2cc(C3CCNCC3)nc(C)n2)cc1.Cl`, the “Percent Effect” value (30.3 µM, […]) is recorded as 0.4357%.

As to `COc1cc(C)c(S(=O)(=O)NCc2cccnc2N(C)C)c(C)c1`, under “30.3 µM, […]”, the “Percent Effect” value was 6.422%.

`Cc1nc(CN2CCCC(N(C)CC3CCCC3)C2)no1` (centres undefined): the “Percent Effect” value (30.3 µM, […]) was found to be -21.28%.

In the case of `COc1cccc(CN2CCC(O)(c3ccc(C)cn3)CC2)c1OC`, the “Percent Effect” value (30.3 µM, […]) was -256.8%.

As to `Cc1cc(C)cc(OCC(O)CN2CCN(c3nccs3)CC2)c1` (centres undefined), where the note is “30 µM, 30.03 µM”, the “Percent Effect” value was -27.85%.

With `COC(=O)Cn1c(=O)nc2n1C(=O)N(c1cccc(Cl)c1)C2`, the “Percent Effect” value (30 µM, 30.03 µM) is -8.775%.

Turning to `COc1cc2c(cc1CNC(Cc1cccs1)c1nccs1)OCO2.Cl` (centres undefined), under “30.3 µM, […]”, the “Percent Effect” value was -17.08%.

As to `Cl.Fc1cccc(F)c1Cn1c(C2CCNCC2)cc2cccnc21`, the “Percent Effect” value (30.3 µM, […]) is recorded as 90.9%.

Regarding `O=C(CCN1CCc2ccccc21)N1C[C@@H](O)[C@H](N2CCCC2)C1`, for the setting “30.3 µM, […]”, the “Percent Effect” value came out at -36.76%.

As to `O=C(Cc1cccc(F)c1F)NC1COc2ccccc2C1=O` (centres undefined), the “Percent Effect” value (30.3 µM, […]) is -49.3%.

Take `COc1ncccc1C(=O)N1CC[C@H]2C[C@@H](c3nccs3)O[C@@H]2C1`: the “Percent Effect” value (30 µM, 30.03 µM) was -31.44%.
